# Article PMC9911399, “Two distinct binding modes provide the RNA-binding protein RbFox with extraordinary sequence specificity”
# Where a chain is given by its changes, count along the chain named. The full ranking holds about 16,000 sequences; the median of “ka relative to ugcaugu” is about 0.0091, and the highest 2% start at about 0.032. Many of the other results were omitted from the sample, so the highest values are more common in it than they were.
# T1: RBFOX1 RRM (Homo sapiens, UniProt Q9NWB1 109-208)
# T1 sequence: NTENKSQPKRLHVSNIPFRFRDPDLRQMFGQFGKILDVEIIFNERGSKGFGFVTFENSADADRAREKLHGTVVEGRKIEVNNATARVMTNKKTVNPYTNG
# B1: GUUGUCC (DNA:RNA)
# RNA: GGGAGACCGGAAUUCAGAUUGUCCGUUGUCCUUAAAUCCCGUCGUAGCCACCA
# DNA 1: CAATCTGAATTCCGGTCTCCC
# DNA 2: TGGTGGCTACGACGGGATT
# B2: CUGGCAC (DNA:RNA)
# RNA: B1 RNA with G25C, U27G, U29C, C30A
# DNA 1: CAATCTGAATTCCGGTCTCCC
# DNA 2: TGGTGGCTACGACGGGATT
# B3: CUGGCAG (DNA:RNA)
# RNA: B1 RNA with G25C, U27G, U29C, C30A, C31G
# DNA 1: CAATCTGAATTCCGGTCTCCC
# DNA 2: TGGTGGCTACGACGGGATT
# B4: UGGCAGU (DNA:RNA)
# RNA: GGGAGACCGGAAUUCAGAUUGUCCUGGCAGUUUAAAUCCCGUCGUAGCCACCA
# DNA 1: CAATCTGAATTCCGGTCTCCC
# DNA 2: TGGTGGCTACGACGGGATT
# B5: UGGGCAG (DNA:RNA)
# RNA: B4 RNA with C28G, A29C, G30A, U31G
# DNA 1: CAATCTGAATTCCGGTCTCCC
# DNA 2: TGGTGGCTACGACGGGATT
# B6: UGGGCAC (DNA:RNA)
# RNA: B4 RNA with C28G, A29C, G30A, U31C
# DNA 1: CAATCTGAATTCCGGTCTCCC
# DNA 2: TGGTGGCTACGACGGGATT
# B7: UGGCACU (DNA:RNA)
# RNA: B4 RNA with G30C
# DNA 1: CAATCTGAATTCCGGTCTCCC
# DNA 2: TGGTGGCTACGACGGGATT
# B8: CCGCAGU (DNA:RNA)
# RNA: B4 RNA with U25C, G26C
# DNA 1: CAATCTGAATTCCGGTCTCCC
# DNA 2: TGGTGGCTACGACGGGATT
# B9: AACCGUA (DNA:RNA)
# RNA: B4 RNA with U25A, G26A, G27C, A29G, G30U, U31A
# DNA 1: CAATCTGAATTCCGGTCTCCC
# DNA 2: TGGTGGCTACGACGGGATT
# B10: CGCCCCG (DNA:RNA)
# RNA: B4 RNA with U25C, G27C, A29C, G30C, U31G
# DNA 1: CAATCTGAATTCCGGTCTCCC
# DNA 2: TGGTGGCTACGACGGGATT
# B11: UUGCACU (DNA:RNA)
# RNA: B4 RNA with G26U, G30C
# DNA 1: CAATCTGAATTCCGGTCTCCC
# DNA 2: TGGTGGCTACGACGGGATT
# B12: GGGAUAU (DNA:RNA)
# RNA: B4 RNA with U25G, C28A, A29U, G30A
# DNA 1: CAATCTGAATTCCGGTCTCCC
# DNA 2: TGGTGGCTACGACGGGATT
# B13: UAAGUGG (DNA:RNA)
# RNA: B1 RNA with G25U, U26A, U27A, C30G, C31G
# DNA 1: CAATCTGAATTCCGGTCTCCC
# DNA 2: TGGTGGCTACGACGGGATT
# B14: GUUAAGA (DNA:RNA)
# RNA: B1 RNA with G28A, U29A, C30G, C31A
# DNA 1: CAATCTGAATTCCGGTCTCCC
# DNA 2: TGGTGGCTACGACGGGATT
# B15: UGGGUCU (DNA:RNA)
# RNA: B4 RNA with C28G, A29U, G30C
# DNA 1: CAATCTGAATTCCGGTCTCCC
# DNA 2: TGGTGGCTACGACGGGATT
# B16: UGGUCUU (DNA:RNA)
# RNA: B4 RNA with C28U, A29C, G30U
# DNA 1: CAATCTGAATTCCGGTCTCCC
# DNA 2: TGGTGGCTACGACGGGATT
# B17: UGGGGUC (DNA:RNA)
# RNA: B4 RNA with C28G, A29G, G30U, U31C
# DNA 1: CAATCTGAATTCCGGTCTCCC
# DNA 2: TGGTGGCTACGACGGGATT
# B18: GUGGGUC (DNA:RNA)
# RNA: B1 RNA with U27G, U29G, C30U
# DNA 1: CAATCTGAATTCCGGTCTCCC
# DNA 2: TGGTGGCTACGACGGGATT
# B19: CUGGGUC (DNA:RNA)
# RNA: B1 RNA with G25C, U27G, U29G, C30U
# DNA 1: CAATCTGAATTCCGGTCTCCC
# DNA 2: TGGTGGCTACGACGGGATT
# B20: CUGGUCU (DNA:RNA)
# RNA: B1 RNA with G25C, U27G, C31U
# DNA 1: CAATCTGAATTCCGGTCTCCC
# DNA 2: TGGTGGCTACGACGGGATT
# Target: T1, RBFOX1 RRM
# Assay: EMSA; HiTS-Eq, 1 nM pool, 10 min; buffer printed only for the single-RNA assays: 10 mM Tris pH 7.5, 150 mM NaCl, 3.4 mM EDTA, 0.001% NP-40, 30 C
# Conditions: tags: His6 N-terminal (pET28a); label: 5' 32P
# Outline: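 Purified RbFox RRM, wild type or mutant, was incubated for 10 min in 50 µL with 1 nM of a 5′-radiolabelled RNA pool carrying 7 randomized nucleotides, whose flanks were annealed to DNA oligonucleotides, over a series of increasing protein concentrations. Unbound RNA was resolved on 8% native PAGE, cut out, reverse-transcribed, barcoded by PCR and sequenced on an Illumina HiSeq 2500. Relative association constants were derived from changes in read counts for each RNA species versus the control reaction and normalised to the cognate motif.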
row,Binder,binding signal
1,B1,0.0202 KA relative to UGCAUGU
2,B2,0.0183 KA relative to UGCAUGU
3,B3,0.0227 KA relative to UGCAUGU
4,B4,0.0192 KA relative to UGCAUGU
5,B5,0.0337 KA relative to UGCAUGU
6,B6,0.0337 KA relative to UGCAUGU
7,B7,0.0174 KA relative to UGCAUGU
8,B8,0.00716 KA relative to UGCAUGU
9,B9,0.00191 KA relative to UGCAUGU
10,B10,0.007 KA relative to UGCAUGU
11,B11,0.021 KA relative to UGCAUGU
12,B12,0.0263 KA relative to UGCAUGU
13,B13,0.00934 KA relative to UGCAUGU
14,B14,0.012 KA relative to UGCAUGU
15,B15,0.0375 KA relative to UGCAUGU
16,B16,0.0179 KA relative to UGCAUGU
17,B17,0.0387 KA relative to UGCAUGU
18,B18,0.0192 KA relative to UGCAUGU
19,B19,0.0291 KA relative to UGCAUGU
20,B20,0.0225 KA relative to UGCAUGU
